Data: PubChem BioAssay
“And” between values parts separate entries of the source, which are not always exact repeats. Equal values may be shown once. Records with an inconclusive call do not appear. The source made the active and inactive calls. Unless noted, no rule for the calls is given here.

Key:
[1] = circadian clock period modulators, cell-based, LOPAC library, luminescence reporter (AID 2774); conditions: circadian reporter cells, at 7 µM, actives lie on both sides;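 also: values are relative to mean of DMSO wells on each plate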
[2] = system: Aerobactin synthetase IucA (Klebsiella pneumoniae); experiment: IucA aerobactin synthetase inhibitors, biochemical, Tocris library, absorbance (AID 1345561); conditions: purified IucA enzyme assay, absorbance (OD) read-out; stronger effect = lower value;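 tested at 8 µM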;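 also: 100% = enzyme without compound and 0% = no enzyme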
[3] = system: Aerobactin synthetase IucA (Klebsiella pneumoniae, hypervirulent); experiment: IucA enzyme inhibition, biochemical, LOPAC library, absorbance readout (AID 1346212); conditions: IucA enzyme assay, absorbance (OD) readout; stronger effect = lower value;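 tested at 8 µM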;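 also: 100% = no compound wells and 0% = no enzyme wells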
[4] = sensitizers of A549 cells to miR-34 induction, primary screen, imaging, A549 dox-inducible miR-34, nuclei and caspase counts (AID 1347080;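 active = compounds whose cell count with miR-34 switched on is under 0.7 times the count with it off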); conditions: A549 miR-34 inducible, Hoechst nuclei count, 48 h
[5] = viability rescue of complex I mutant cybrids, primary screen, cell-based, galactose medium, ATP luminescence (AID 1645843;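 active = z-score of at least 1.8 in each of two replicates, scored against plate mean and spread of sample wells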;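 also: positive z means more ATP and so rescue of galactose-driven cybrid death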); conditions: complex I mutant cybrid cells, 72 h, stronger effect = higher value
[6] = system: Hepatitis C virus NS3 helicase; experiment: HCV NS3 helicase inhibitors, primary screen, biochemical, fluorescence polarization, LOPAC1280 library (AID 687035; in the data active = inhibition above about 37%); conditions: Purified HCV NS3 helicase, Cy5-dT15 ssDNA binding fluorescence polarization; stronger effect = higher value; concentration not given here
[7] = Cy5 fluorescence quenching or enhancement artefacts, artefact control for HCV NS3 helicase inhibitor project, biochemical, LOPAC1280 (AID 687037); conditions: Cy5-DNA-NS3h complex fluorescence interference counterscreen
[8] = phospholipid biosynthesis inhibitors in animal cells, primary screen, cell-based, LOPAC library, screen 4 (AID 1347384); conditions: phospholipid biosynthesis inhibition screen, at 10 µM
[9] = growth inhibition of DIPG glioma cells, dose response, cell-based, SU-DIPG-XVII, MIPE5.0, CellTiter-Glo, qHTS (AID 1347060; cut-off not given, nearly all actives have AC50 up to about 26 µM); conditions: SU-DIPG-XVII viability, CellTiter-Glo ATP luminescence
[10] = growth inhibition of DIPG glioma cells, dose response, cell-based, JHH-DIPG-1, MIPE4.0, CellTiter-Glo, qHTS (AID 1347062; cut-off not given, nearly all actives have AC50 up to about 27 µM); conditions: JHH-DIPG-1 viability, CellTiter-Glo ATP luminescence
[11] = growth inhibition of DIPG glioma cells, dose response, cell-based, SU-DIPG-IV, MIPE4.0, CellTiter-Glo, qHTS (AID 1347063; cut-off not given, nearly all actives have AC50 up to about 30 µM;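 also: compound exposure lasted 48 hours before the viability readout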); conditions: SU-DIPG-IV viability, CellTiter-Glo ATP luminescence
[12] = growth inhibition of DIPG glioma cells, dose response, cell-based, SU-DIPG-XIII, MIPE5.0, CellTiter-Glo, qHTS (AID 1347064; cut-off not given, nearly all actives have AC50 up to about 23 µM); conditions: SU-DIPG-XIII viability, CellTiter-Glo ATP luminescence
[13] = viability loss in pontine glioma line – cell-based, SU-DIPG-XXV, MIPE5.0, CellTiter-Glo, qHTS, dose response (AID 1347065; cut-off not given, nearly all actives have AC50 up to about 26 µM;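 also: cells exposed to compound for 48 hours before ATP readout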); conditions: CellTiter-Glo ATP luminescence
[14] = SU-DIPG-VI glioma cell viability, MIPE4.0 library, CellTiter-Glo luminescence, qHTS (AID 1347066; cut-off not given, nearly all actives have AC50 up to about 30 µM;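 also: cells exposed to compound for 48 hours before readout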); conditions: CellTiter-Glo ATP luminescence
[15] = SU-DIPG-XXV glioma cell viability, MIPE5.0 library, qHTS (AID 1347068; cut-off not given, nearly all actives have IC50 up to about 30 µM)
[16] = modifiers of HSF1 nuclear foci, imaging, Selleck Cancer Library (AID 1347162; in the data active = plate-normalised HSF1 focus index below about 0.46); conditions: human cells, at 10 µM; SSMD: measured here: HSF1 foci SSMD mean; cell count: measured here: cell number; plate-normalised HSF1 focus index: stronger effect = lower value
[17] = molecular target: ATP-dependent translocase ABCB1 (Homo sapiens) (UniProt P08183); experiment: MDR1 (ABCB1) efflux transporter inhibition, cell-based (AID 377; in the data active = fluorescence slope change above about 50%); conditions: MDR1-expressing cells, fluorescent substrate accumulation slope; stronger effect = higher value; concentration not given here
[18] = hESC survival regulators, cell-based (AID 493140); conditions: human embryonic stem cell survival screen; stronger effect = higher value;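 also: cells exposed to compounds for four days before counting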
[19] = liver-stage malaria parasite growth inhibition, primary screen, cell-based, HepG2, luciferase luminescence, HepG2 viability (AID 624349; in the data active = parasite load remaining mostly below about 12%, no sharp cut-off; inactive = mostly above about 10%;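 also: 100% = mean of DMSO negative control wells on the same plate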); conditions: P. berghei liver stage in HepG2, luciferase luminescence, concentration not given here; parasite load remaining: stronger effect = lower value; viability: measured here: HepG2 viability without parasites
[20] = survival rescue of mitochondrial mutant cells in low glucose, primary screen, MELAS cybrids, Rieske KO mouse fibroblasts, CellTiter-Glo (AID 1508586;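 active = mean z-score across replicates of 1.96 or higher in either the MELAS or the Rieske mutant cell line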;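 also: z relative to plate mean and SD of compound and empty wells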)
[21] = stronger effect = lower value, cell number ratio, induced over uninduced
[22] = measured here: relative caspase fold change +Dox/-Dox
[23] = measured here: total cells with miR-34 induction, stronger effect = lower value
[24] = measured here: total cells without miR-34 induction

Sequence of ATP-dependent translocase ABCB1 (Homo sapiens) (P08183 whole entry, looked up): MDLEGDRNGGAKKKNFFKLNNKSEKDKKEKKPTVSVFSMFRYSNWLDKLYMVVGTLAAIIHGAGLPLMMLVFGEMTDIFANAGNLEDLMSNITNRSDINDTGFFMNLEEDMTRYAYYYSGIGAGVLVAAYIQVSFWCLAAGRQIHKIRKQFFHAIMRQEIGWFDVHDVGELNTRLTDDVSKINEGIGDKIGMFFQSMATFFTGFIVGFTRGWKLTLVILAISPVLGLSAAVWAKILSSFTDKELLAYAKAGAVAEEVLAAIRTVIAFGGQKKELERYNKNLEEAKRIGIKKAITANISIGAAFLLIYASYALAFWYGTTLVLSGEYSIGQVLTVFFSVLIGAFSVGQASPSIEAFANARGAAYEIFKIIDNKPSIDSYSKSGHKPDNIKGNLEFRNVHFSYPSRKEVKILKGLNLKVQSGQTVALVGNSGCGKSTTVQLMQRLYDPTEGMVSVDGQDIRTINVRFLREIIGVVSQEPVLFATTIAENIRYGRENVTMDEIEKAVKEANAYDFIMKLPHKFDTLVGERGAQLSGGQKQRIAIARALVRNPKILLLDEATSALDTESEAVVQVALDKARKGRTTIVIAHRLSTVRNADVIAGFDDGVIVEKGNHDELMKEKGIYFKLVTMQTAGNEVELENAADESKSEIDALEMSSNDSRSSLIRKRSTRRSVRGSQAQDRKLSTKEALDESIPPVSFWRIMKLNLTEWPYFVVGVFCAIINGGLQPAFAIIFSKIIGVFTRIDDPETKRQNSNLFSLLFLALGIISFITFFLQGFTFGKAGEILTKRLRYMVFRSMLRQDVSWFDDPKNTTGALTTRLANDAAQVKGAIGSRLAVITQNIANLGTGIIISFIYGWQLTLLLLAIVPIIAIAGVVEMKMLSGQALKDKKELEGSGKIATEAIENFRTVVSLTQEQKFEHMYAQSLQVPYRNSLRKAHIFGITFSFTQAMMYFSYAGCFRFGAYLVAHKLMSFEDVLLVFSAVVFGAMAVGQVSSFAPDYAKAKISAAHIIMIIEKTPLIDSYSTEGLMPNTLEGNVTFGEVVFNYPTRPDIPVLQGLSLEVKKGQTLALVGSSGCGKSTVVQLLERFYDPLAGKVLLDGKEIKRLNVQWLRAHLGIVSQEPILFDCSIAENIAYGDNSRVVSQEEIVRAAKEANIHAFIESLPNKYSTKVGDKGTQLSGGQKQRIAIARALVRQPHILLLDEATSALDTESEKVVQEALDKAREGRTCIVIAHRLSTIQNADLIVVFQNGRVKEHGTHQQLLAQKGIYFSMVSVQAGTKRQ

## COc1ccc(-n2nc(C(F)(F)F)cc2-c2ccc(Cl)cc2)cc1
[1]
  period change: 0.125 h (inactive)
[2]
  remaining activity: 119% (inactive)
[3]
  remaining activity: 109% (inactive)
[4]; [21]
  fold change: 0.91 (inactive)
[4]; [22]
  fold change: 0.729
[4]; [23]
  cell count: 7020
[4]; [24]
  cell count: 7710
[5]
  z-score: -0.695 (inactive)

## O=C(Cc1ccc(Cl)c(Cl)c1)N1CCCCC1CN1CCCC1 (centres undefined)
[1]
  period change: -0.135 h (inactive)
[6]
  inhibition: -2% (inactive)
[7]
  fluorescence ratio (interference): 0.9 (inactive)
[2]
  remaining activity: 106% (inactive)
[3]
  remaining activity: 90.2% (inactive)
[4]; stronger effect = lower value
  fold change: 1.01 (inactive) and 0.956 (inactive)
[4]; [22]
  fold change: 1.27 and 0.734
[4]; [23]
  cell count: 9780 and 8020
[4]; [24]
  cell count: 9720 and 8380
[8]
  outcome: inactive
[5]
  z-score: 0.175 (inactive) and -0.475 (inactive)

## CCN1C[C@]2(COC(=O)c3ccccc3N3C(=O)C[C@H](C)C3=O)CC[C@H](OC)[C@]34C2[C@H](OC)[C@](O)([C@H]13)[C@@]1(O)C[C@H](OC)[C@H]2C[C@@H]4[C@@H]1[C@H]2OC
[2]
  remaining activity: 128% (inactive)
[4]; [21]
  fold change: 0.94 (inactive)
[4]; [22]
  fold change: 0.834
[4]; [23]
  cell count: 8220
[4]; [24]
  cell count: 8740
[5]
  z-score: -0.21 (inactive)

## Cc1[nH]cnc1CCN
[2]
  remaining activity: 109% (inactive)
[4]; [21]
  fold change: 0.956 (inactive)
[4]; [22]
  fold change: 1.94
[4]; [23]
  cell count: 10000
[4]; [24]
  cell count: 10500
[5]
  z-score: 0.125 (inactive)

## CCCN(CCC)C1CCc2ccc(O)cc2C1 (centres undefined)
[1]
  period change: 0.255 h (inactive)
[6]
  inhibition: -4% (inactive)
[7]
  fluorescence ratio (interference): 1 (inactive)
[2]
  remaining activity: 121% (inactive)
[4]; stronger effect = lower value
  fold change: 0.974 (inactive) and 1.05 (inactive)
[4]; [22]
  fold change: 0.963 and 0.686
[4]; [23]
  cell count: 10200 and 7960
[4]; [24]
  cell count: 10500 and 7600
[8]
  outcome: inactive
[5]
  z-score: -0.285 (inactive) and -0.13 (inactive)

## CN(C)CCN(C)CCc1ccc(Cl)c(Cl)c1
[2]
  remaining activity: 102% (inactive)
[9]
  outcome: inactive
[10]
  outcome: inactive
[11]
  outcome: inactive
[12]
  outcome: inactive
[13]
  outcome: inactive
[14]
  outcome: inactive
[15]
  outcome: inactive
[4]; [21]
  fold change: 0.927 (inactive)
[4]; [22]
  fold change: 0.848
[4]; [23]
  cell count: 8600
[4]; [24]
  cell count: 9270
[16]
  SSMD: 1.43
  cell count: 7160
  plate-normalised HSF1 focus index: 1.09 (inactive)
[5]
  z-score: -0.285 (inactive)

## CCCCCCC[n+]1ccc(-c2cc[n+](CCCCCCC)cc2)cc1
[2]
  remaining activity: 77% (inactive)
[4]; [21]
  fold change: 1.13 (inactive)
[4]; [22]
  fold change: 1.23
[4]; [23]
  cell count: 1940
[4]; [24]
  cell count: 1710
[5]
  z-score: -1.1 (inactive)

## CC(C)[C@@]1(NC(=O)[C@@H]2C[C@@H]3c4cccc5[nH]cc(c45)C[C@H]3N(C)C2)O[C@@]2(O)[C@@H]3CCCN3C(=O)[C@H](Cc3ccccc3)N2C1=O
[17]
  fluorescence slope change: 195% (active)
[1]
  period change: 0.005 h (inactive)
[18]
  survival: 11.8 (inactive)
[19]
  parasite load remaining: 54.5% (inactive) and 64.8% (inactive) and 17.1% (inactive)
  viability: 93% and 73.6% and 61.5%
[2]
  remaining activity: 88.2% (inactive)
[3]
  remaining activity: 120% (inactive)
[4]; stronger effect = lower value
  fold change: 0.784 (inactive) and 0.954 (inactive) and 0.887 (inactive)
[4]; [22]
  fold change: 1.05 and 0.961 and 0.856
[4]; [23]
  cell count: 6690 and 7710 and 8510
[4]; [24]
  cell count: 8530 and 8070 and 9590
[20]; MELAS cybrid survival, CellTiter-Glo 48 h, stronger effect = higher value
  z-score: -0.553 (inactive)
[20]; Rieske KO mouse fibroblast survival, CellTiter-Glo 72 h
  z-score: 0.653
[5]
  z-score: -0.045 (inactive) and 0.13 (inactive)

## CN1C2CCC1CC(OC(=O)c1cc(Cl)cc(Cl)c1)C2 (centres undefined)
[1]
  period change: -0.075 h (inactive)
[6]
  inhibition: -7% (inactive)
[7]
  fluorescence ratio (interference): 0.9 (inactive)
[2]
  remaining activity: 82.7% (inactive)
[4]; stronger effect = lower value
  fold change: 1.08 (inactive) and 0.937 (inactive)
[4]; [22]
  fold change: 1.35 and 0.719
[4]; [23]
  cell count: 8680 and 8550
[4]; [24]
  cell count: 8070 and 9130
[8]
  outcome: inactive
[5]
  z-score: -0.22 (inactive) and 0.04 (inactive)

## CC(=O)N(C)c1cccc(-c2ccnc3c(C(=O)c4cccs4)cnn23)c1
[2]
  remaining activity: 110% (inactive)
[10]
  outcome: inactive
[11]
  outcome: inactive
[14]
  outcome: inactive
[4]; stronger effect = lower value
  fold change: 0.919 (inactive)
[4]; [22]
  fold change: 1.18
[4]; [23]
  cell count: 6530
[4]; [24]
  cell count: 7110
[5]
  z-score: 2.35 (active)

## Ic1cncc(OC[C@@H]2CCN2)c1
[2]
  remaining activity: 118% (inactive)
[4]; [21]
  fold change: 0.934 (inactive)
[4]; [22]
  fold change: 0.549
[4]; [23]
  cell count: 9660
[4]; [24]
  cell count: 10300
[5]
  z-score: -0.135 (inactive)

## O=C1CSC(c2ccccc2Cl)c2cc(Cl)ccc2N1 (centres undefined)
[2]
  remaining activity: 115% (inactive)
[4]; stronger effect = lower value
  fold change: 0.848 (inactive) and 0.875 (inactive)
[4]; [22]
  fold change: 1.12 and 0.874
[4]; [23]
  cell count: 2450 and 7360
[4]; [24]
  cell count: 2880 and 8400
[5]
  z-score: -0.095 (inactive)

## C[C@H](Cc1ccc(OCC(=O)O)cc1)NC[C@H](O)c1cccc(Cl)c1
[2]
  remaining activity: 121% (inactive)
[4]; [21]
  fold change: 0.941 (inactive)
[4]; [22]
  fold change: 0.725
[4]; [23]
  cell count: 7990
[4]; [24]
  cell count: 8500
[5]
  z-score: -0.27 (inactive)
